Assay [1] in a line: A CellTox Green Cytotoxicity Assay to monitor cytotoxicity in HEK293 cells - 32 hour (AID 1224881). Also: nearly all actives have a fitted effect of over 40% in size. The method in brief: (§1)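 Homogeneous no-lysis format: HEK293 cell suspension mixed with CellTox Green reagent, seeded, incubated 5 h at 37 C/5% CO2, then dosed by pintool with compound in DMSO.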
Assay [2] is described as follows: A CellTox Green Cytotoxicity Assay to monitor cytotoxicity in HepG2 cells - 0 hour (AID 1224882). Also: nearly all actives have a fitted effect of over 35% in size. The method in brief:
(§2)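 Fluorescent DNA-binding dye, 600 HepG2 cells/well, 5 h preincubation then compound in DMSO; same plates read at 0–40 h, 37 C.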

Assay [3] can be described thus: A CellTox Green Cytotoxicity Assay to monitor cytotoxicity in HepG2 cells - 32 hour (AID 1224883). Also: nearly all actives have a fitted effect of over 50% in size. The gist of the method:
as §2

Assay [4] in a line: A CellTox Green Cytotoxicity Assay to monitor cytotoxicity in HEK293 cells - 8 hour (AID 1224884). Also: nearly all actives have a fitted effect of over 35% in size. Also: potency is read from the fitted curve at half-maximal effect. The gist of the method: as §1
The nature of assay [5]: qHTS RealTime-Glo MT Cell Viability Assay in HepG2 cells - 16 hour (AID 1224885). Also: nearly all actives have a fitted effect of over 50% in size. The method in brief: (§3)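 Cells + NanoLuc/prosubstrate dispensed (600 cells/well) → 5 h at 37 C/5% CO2 → compounds in DMSO transferred → 40 h incubation at 37 C, luminescence read at 0, 8, 16, 24, 32, 40 h.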
(In qHTS, concentration-response curves come from the screen itself.)

Assay [6] can be described thus: qHTS RealTime-Glo MT Cell Viability Assay in HEK293 cells - 24 hour (AID 1224886). Also: top concentration of the series differs between compounds; nearly all actives have a fitted effect of over 50% in size. The method in brief:
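Tox21 10K qHTS, HEK293, 600 cells/well, RealTime-Glo reagent co-dispensed with cells; 5 h preincubation, compound by pintool, 37 C, luminescence at 0–40 h.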

Assay [7] in a line: qHTS RealTime-Glo MT Cell Viability Assay in HEK293 cells - 8 hour (AID 1224887). Also: top concentration of the series differs between compounds; nearly all actives have a fitted effect of over 50% in size. The method in brief: (§4)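 Measured as luminescence from the same continuously cultured HEK293 wells at successive time points (0, 8, 16, 24, 32, 40 h) after compound addition. Reagent present from seeding; dosing at 5 h; incubation 37 C.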
A short description of assay [8]: qHTS RealTime-Glo MT Cell Viability Assay in HepG2 cells - 0 hour (AID 1224889). Also: nearly all actives have a fitted effect of over 50% in size. The method in brief:
as §3

A short description of assay [9]: qHTS assay to identify small molecule antagonists of the estrogen receptor alpha (ER-alpha) signaling pathway using the BG1 cell line in the presence of 0.1 nM 17-beta-estradiol - cell viability counter screen (AID 1259241). Also: nearly all actives have a fitted effect of over 40% in size. The gist of the method: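 VM7Luc4E2 cells (endogenous full-length ER-alpha, 4xERE-luciferase), cultured 5 days in charcoal-stripped serum, exposed to compounds with 0.1 nM 17beta-estradiol (final) for 22 hr at 37C. Viability read in same wells as live-cell protease fluorescence after 30 min.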

A short description of assay [10]: qHTS assay to identify small molecule antagonists of the androgen receptor (AR) signaling pathway using the MDA cell line in the presence of 0.5 nM R1881 - cell viability counter screen (AID 1259242). Also: nearly all actives have a fitted effect of over 45% in size. The gist of the method: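 Human breast carcinoma MDA-kb2 cells, cultured without CO2, receive compounds alongside 0.5 nM (final) R1881 agonist. After 16 hr at 37C, viability is taken as live-cell protease signal.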

Assay [11] deals with Estrogen receptor (Homo sapiens) (UniProt P03372). The assay can be described thus: qHTS assay to identify small molecule antagonists of the estrogen receptor alpha (ER-alpha) signaling pathway using the BG1 cell line in the presence of 0.1 nM 17-beta-estradiol (AID 1259244). Also: nearly all actives have a fitted effect of over 50% in size. The method in brief: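 Seeding of stripped-serum-adapted VM7Luc4E2 cells, 24 h attachment, compound transfer, then 0.1 nM final 17beta-estradiol; after 22 h incubation, ONE-Glo reagent and luminescence reading.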

The nature of assay [12]: qHTS assay to identify small molecule phospholipidosis (PLD) inducers (AID 1259344; active = well fitted curve in the direction sought with a large enough effect; an effect the other way counts as inactive or inconclusive). The gist of the method:
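Image-based: LipidTOX Red pit count/intensity per well and per cell; HepG2, 24 h compound at 37 C, PFA fixation, Hoechst counterstain.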

Assay [13] is described as follows: qHTS assay to identify small molecule HDAC inhibitors (AID 1259364).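 Also: wild-type HCT-116 cells with endogenous class I/II HDAC activity; top concentration of the series differs between compounds; nearly all actives have a fitted effect of over 45% in size.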 The gist of the method: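 After a 2 hr compound incubation (37C, 5% CO2), HCT-116 cells seeded at 1,500/well the day before received HDAC-Glo reagent; signal read as luminescence after 30 min at room temperature.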
The nature of assay [14]: qHTS assay to identify small molecule HDAC inhibitors - cell viability counter screen (AID 1259365). The gist of the method:
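Wild-type HCT-116 cells, 1,500/well, cultured overnight, then compound-treated 2 h at 37 C. Viability measured as ATP luminescence with CellTiter-Glo after 30 min at room temperature.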

Assay [15] in a line: qHTS assay to identify small molecule agonists of the sonic hedgehog signaling (Shh) pathway - cell viability counter screen (AID 1259366). Also: nearly all actives have a fitted effect of over 50% in size. Also: potency is read from the fitted curve at half-maximal effect. The method in brief:
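NIH/3T3-derived Gli1-Luc reporter cells, 2,000 per well, received compound after 4 h and were treated about 23 h at 37C. Viability measured in the same wells by CellTiter-Fluor fluorescence after 1 h.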

Assay [16] is described as follows: qHTS assay to identify small molecule antagonists of the sonic hedgehog signaling (Shh) pathway - cell viability counter screen (AID 1259367). Also: nearly all actives have a fitted effect of over 55% in size. The gist of the method: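 Tox21 library chemicals were tested on a Gli1-Luc NIH/3T3 clone (2,000 cells/well) stimulated by conditioned medium; viability was quantified as fluorescence from CellTiter-Fluor reagent added at 23 hr.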

Assay [17] is described as follows: qHTS RealTime-Glo MT Cell Viability Assay in HEK293 cells - 0 hour (AID 1224880). Also: top concentration of the series differs between compounds; nearly all actives have a fitted effect of over 45% in size. The method in brief: as §4
Assay [18] can be described thus: A CellTox Green Cytotoxicity Assay to monitor cytotoxicity in HEK293 cells - 16 hour (AID 1224888). Also: nearly all actives have a fitted effect of over 35% in size. Also: potency is read from the fitted curve at half-maximal effect. The method in brief:
as §1

A short description of assay [19]: A CellTox Green Cytotoxicity Assay to monitor cytotoxicity in HepG2 cells - 8 hour (AID 1224890). Also: nearly all actives have a fitted effect of over 45% in size. The gist of the method:
as §2

Assay [20] concerns the target Androgen receptor (Homo sapiens) (UniProt P10275). Nature of the assay: qHTS assay to identify small molecule antagonists of the androgen receptor (AR) signaling pathway using the MDA cell line in the presence of 0.5 nM R1881 (AID 1259243). Also: nearly all actives have a fitted effect of over 50% in size. The method in brief: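 Cells: MDA-kb2 (MMTV-luc). Stimulus: 0.5 nM R1881. Time: 16 hr, 37C, no CO2. Detection: ONE-Glo luminescence after 30 min at RT.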

The structures appear in SMILES notation. Values without a mark were called inactive. Results filed as inconclusive are left out. The source made the active and inactive calls. Unless noted, calls follow the shape of the dose curve; as a rule, active = well fitted curve in the direction sought with a large enough effect in the repeat runs; inconclusive = weak or mixed curves; inactive = no such curve, though single readings can be large; an effect the other way counts as inactive or inconclusive.
% is scaled to controls: 0 for no effect and ±100 for the full control effect.

Chain of Estrogen receptor (Homo sapiens) (P03372 whole entry, looked up): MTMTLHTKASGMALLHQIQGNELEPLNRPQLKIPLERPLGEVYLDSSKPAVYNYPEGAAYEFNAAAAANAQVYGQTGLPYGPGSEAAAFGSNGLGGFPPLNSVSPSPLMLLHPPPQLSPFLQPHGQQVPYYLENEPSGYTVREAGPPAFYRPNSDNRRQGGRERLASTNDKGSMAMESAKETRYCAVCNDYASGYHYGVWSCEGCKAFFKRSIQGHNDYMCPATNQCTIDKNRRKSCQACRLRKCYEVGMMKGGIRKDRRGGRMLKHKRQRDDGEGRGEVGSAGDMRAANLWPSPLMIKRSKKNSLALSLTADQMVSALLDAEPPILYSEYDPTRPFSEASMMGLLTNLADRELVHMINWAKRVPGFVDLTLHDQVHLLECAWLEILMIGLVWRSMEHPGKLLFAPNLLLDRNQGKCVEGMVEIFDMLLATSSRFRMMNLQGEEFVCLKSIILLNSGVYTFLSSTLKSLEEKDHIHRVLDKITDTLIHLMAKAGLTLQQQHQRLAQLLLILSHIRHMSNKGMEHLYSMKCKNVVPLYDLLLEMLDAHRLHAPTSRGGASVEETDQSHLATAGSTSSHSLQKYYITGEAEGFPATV
Chain of Androgen receptor (Homo sapiens) (P10275 whole entry, looked up): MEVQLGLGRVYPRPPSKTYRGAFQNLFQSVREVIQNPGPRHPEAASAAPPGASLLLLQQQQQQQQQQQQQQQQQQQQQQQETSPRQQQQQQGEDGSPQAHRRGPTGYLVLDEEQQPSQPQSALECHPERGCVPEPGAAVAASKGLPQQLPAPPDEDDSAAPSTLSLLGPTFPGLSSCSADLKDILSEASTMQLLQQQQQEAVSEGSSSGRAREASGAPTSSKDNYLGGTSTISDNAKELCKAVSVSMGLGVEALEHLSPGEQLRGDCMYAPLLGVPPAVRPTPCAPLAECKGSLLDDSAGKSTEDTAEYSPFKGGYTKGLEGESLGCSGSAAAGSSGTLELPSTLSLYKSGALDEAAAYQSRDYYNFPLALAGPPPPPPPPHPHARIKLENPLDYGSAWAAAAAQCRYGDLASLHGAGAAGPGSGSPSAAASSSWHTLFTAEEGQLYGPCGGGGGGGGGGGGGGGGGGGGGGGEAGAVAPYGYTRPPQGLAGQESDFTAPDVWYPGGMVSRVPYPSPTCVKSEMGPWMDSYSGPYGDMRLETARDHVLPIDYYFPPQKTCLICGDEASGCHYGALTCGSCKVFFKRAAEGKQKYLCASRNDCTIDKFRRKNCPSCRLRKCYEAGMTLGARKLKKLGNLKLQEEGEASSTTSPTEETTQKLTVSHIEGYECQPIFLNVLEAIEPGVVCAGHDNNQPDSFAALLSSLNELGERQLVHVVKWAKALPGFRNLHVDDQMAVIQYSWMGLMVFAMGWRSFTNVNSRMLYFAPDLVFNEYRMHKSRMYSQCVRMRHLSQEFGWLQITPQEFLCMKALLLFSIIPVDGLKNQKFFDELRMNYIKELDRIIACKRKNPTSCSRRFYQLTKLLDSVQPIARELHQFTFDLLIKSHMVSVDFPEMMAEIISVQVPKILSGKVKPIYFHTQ

`CCCCCC[C@@H](CCC)C(=O)O`: the Potency result in assay [1], in assay [2], in assay [3], in [4], in assay [6] and in [7] was “inactive” in each case. For the same molecule, the Potency entry in assay [8], in assay [12], in assay [13] and in [15] was “inactive” throughout. Besides, the outcome in assay [5], in assay [9], in assay [10], in [11], in assay [14] and in assay [16] was inactive.
Regarding `COC(=O)[C@H]1[C@H]2C[C@@H]3c4[nH]c5cc(OC)ccc5c4CCN3C[C@H]2C[C@@H](OC(=O)COc2ccc(OC)cc2)[C@@H]1OC`, the call in assay [17], in assay [5], in assay [9], in [10], in assay [11] and in assay [14] was inactive. Also, the call in assay [16] was inactive. Besides, the Potency result in assay [2], in [3], in [6], in assay [7], in [18] and in [8] was “inactive” each time. Besides, the Potency entry in [19], in assay [12], in assay [13] and in assay [15] was “inactive” throughout.
Take `NC(=O)Nc1nc2ccccc2[nH]1`: the call in [17], in [5], in [9], in [10], in [11] and in assay [14] was inactive. Also, in assay [16], the molecule was called inactive. The Potency result in [2], in assay [3], in assay [4], in assay [6], in [7] and in assay [8] was “inactive” each time. Also, the Potency result in assay [19], in assay [13] and in assay [15] was “inactive” each time.
For `C1CCCCCCCCCCC1`, the cytotoxicity increase in assay [1] was -37.3% [at 15.8 µM]; in assay [3] it was -10.5% [at 15.8 µM]; in assay [4], -28.5% [at 15.8 µM]; in [19], -1.99% [at 15.8 µM]. Besides, the cytotoxicity in [2] was -1.21% [at 15.8 µM]. The activity change, negative = cytotoxic in assay [5] was -3.94% [at 15.8 µM]. Further, the activity change in [18] is -33.7% [at 15.8 µM, hits give high values]. The values for the activity change, negative = cytotoxicity in assay [8], in assay [9] and in [14] were -19.7% [at 15.8 µM], -5.47% [at 19 µM] and -1.94% [at 19 µM], respectively. The viability change, negative = cytotoxic in [10] is 10.4% [at 19 µM]; in assay [15] it was 0.953% [at 19 µM]; in assay [16], -0.0913% [at 19 µM]. Further, the Potency result in assay [20] was “inactive”. Also, the activity change, negative = inhibition is -1.81% [at 19 µM] in assay [11] and 3.38% [at 19 µM] in assay [13].
As to `CCC(C(=O)NC(N)=O)c1ccccc1` (stereo unspecified), the call in [17], in assay [5], in assay [9], in [10], in assay [11] and in assay [14] was inactive. Moreover, the Potency result in assay [2], in assay [3], in [4], in [6], in assay [7] and in assay [8] was “inactive” each time. Further, the Potency entry in assay [19], in assay [12], in [13] and in assay [15] was “inactive” throughout.
Consider `NC(=O)c1ncn([C@@H]2O[C@H](CO)[C@@H](O)[C@H]2O)c1O`, for which the call in assay [17], in [5], in assay [9], in [10], in assay [11] and in assay [14] was inactive. In addition, the result in assay [16] was inactive. Also, the Potency in assay [4] was 23.9 µM (active); in assay [18], 19 µM (active). The Potency entry in assay [6], in assay [7], in assay [8], in [12], in assay [13] and in assay [15] was “inactive” throughout.
On to `COC(=O)C1=C(C)NC(C)=C(C(=O)OCC(C)=O)C1c1ccccc1[N+](=O)[O-]` (stereo unspecified), for which the Potency entry in assay [1], in assay [2], in assay [3], in assay [4], in assay [6] and in assay [7] was “inactive” each time. The Potency result in assay [18], in [19], in assay [12] and in assay [13] was “inactive” each time. The result in [9], in [10], in [11] and in [14] was inactive. The Potency in assay [15] is 26.6 µM (active).
Consider `C#CC(C)(O)CC(C)C` (stereo unspecified), for which the molecule was called inactive in assay [17], in assay [5], in assay [9], in assay [10], in assay [14] and in assay [16]. Besides, the Potency result in assay [2], in assay [3], in assay [4], in [6], in assay [7] and in [8] was “inactive” in each case. The Potency result in assay [19], in assay [13] and in [15] was “inactive” each time.

The values above are taken from PubChem BioAssay (Tox21).
